MITF inh – inhibitors of human MITF; inhibition, % at 2.6 µM; 650,000 compounds, 0.91% hits; AlphaScreen MITF homodimerization, bead proximity signal; O75030; in the data active means inhibition above about 50%
TEAD-YAP inh – TEAD-YAP interaction inhibition | inhibition, % at 9.12 µM | HEK-TIYL cells, TEAD-Gal4/YAP UAS-luciferase luminescence | AID 1259422 | 640,000 compounds, 1.4% hits; in the data active means inhibition above about 32%
GPR151 ag – activators of human GPR151; activation, % at 11.2 µM; 650,000 compounds, 1% hits; Q8TDV0; PathHunter beta-arrestin GPR151 cells, luminescence; in the data active means activation above about 4.9%
FBW7 act – activators of human E3 ligase FBW7. Q969H0. 650,000 compounds, 0.13% hits. AID 1259310. normalized activity (activation), % at 26.1 µM. AlphaScreen FBW7–phospho-cyclin E peptide binding, activator screen; in the data active means normalized activity above about 1.9%;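 further: purified mutant Fbw7 with reduced substrate affinity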
GPR151 confirm – human GPR151 activation, confirmation screen | activation, % at 11.2 µM | shares compounds with GPR151 ag | 6,700 tested, under 10 active | AID 1508609 | GPR151 PathHunter beta-arrestin cells, luminescence, 90 min; % of EA-reagent control over plate median;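 active means mean percent activation across replicates above the confirmation screen cutoff of 4.91%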
GPR119 ag – activates human GPR119 in a GPR151 counter-screen; GPR119 PathHunter beta-arrestin cells, luminescence, 90 min; 0 = compound-well median, 100 = enzyme-acceptor control; 6,700 compounds, 0.3% hits; shares compounds with GPR151 ag; activation, % at 11.2 µM;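 active means mean percent activation in the counterscreen above 29.09%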;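 further: counterscreen on off-target GPR119 to flag nonselective hits from the GPR151 activator screen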
Target sequence (Q8TDV5 whole entry, looked up): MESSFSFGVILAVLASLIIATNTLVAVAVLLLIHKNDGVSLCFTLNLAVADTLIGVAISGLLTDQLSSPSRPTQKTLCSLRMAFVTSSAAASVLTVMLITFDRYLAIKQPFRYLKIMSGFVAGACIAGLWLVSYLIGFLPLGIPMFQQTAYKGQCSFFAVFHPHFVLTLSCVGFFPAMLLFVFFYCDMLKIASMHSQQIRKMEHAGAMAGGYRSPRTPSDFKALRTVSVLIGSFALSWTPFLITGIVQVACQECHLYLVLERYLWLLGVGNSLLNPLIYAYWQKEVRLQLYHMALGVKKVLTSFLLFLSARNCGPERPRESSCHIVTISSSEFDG
Hits are given with their value; - = inactive; . = no result given. This is a sample that favours compounds with a hit; in the whole collection about 3.4% have one here.

SMILES	MITF inh	TEAD-YAP inh	GPR151 ag	FBW7 act	GPR151 confirm	GPR119 ag
CCc1cccc(NC(=O)CCNc2c(N3CCCC3)c(=O)c2=O)c1	-	-	-	-	.	.
NC(=O)CSc1nc2ncnc(N)c2[nH]1	-	-	-	-	.	.
N#Cc1ccc(Cl)cc1NC(=O)CCl	-	-	-	-	.	.
C=CCn1c(CNC(=O)c2ccco2)nnc1SCC(=O)Nc1cccc(F)c1	-	-	7.3	-	-	-
COCCNC(=S)NNc1ccc2ccccc2c1	-	-	-	-	.	.
CC(=O)Nc1ccc(Nc2nc(Nc3ccc(N4CCOCC4)cc3)ncc2C)cc1	-	-	-	-	.	.
COc1ccccc1NC(=O)Cn1cnc2sc(C(=O)N3CCN(c4ccccc4)CC3)c(C)c2c1=O	-	-	-	-	.	.
CC1CCN(C(=O)CSc2nc(=O)n(CCO)c3c2CCCC3)CC1	-	-	8.3	-	-	-
O=C(c1ccc(Cl)cc1)c1cc(NC(=O)c2cc(Br)cc(Br)c2O)ccc1Oc1ccc(Cl)cc1	-	-	9.6	-	-	-
CC(=O)c1ccc(NC(=S)NC(=O)c2ccccc2F)cc1	-	-	14.8	-	-	-
COc1cc2c(cc1OC)C(COc1ccccc1OC)N(C(=O)c1ccccc1)CC2 (centres undefined)	-	-	-	-	.	.
COc1ccc(N2CC(NC(=O)Nc3cc(C)cc(C)c3)CC2=O)cc1 (centres undefined)	-	-	-	-	.	.
COc1ccc(C(=O)N/N=C/c2cc(OC)c(O)c(OC)c2)cc1OC	-	-	-	-	.	.
CN(C)C1NC(=O)c2cc(-c3ccccc3)sc2N1 (centres undefined)	-	-	7.0	-	-	-
O=C(Nc1ncn(C23CC4CC(CC(C4)C2)C3)n1)C(F)(F)F	-	-	-	-	.	.
COc1ccc(-c2ncc(C(=O)NCCN(C(C)C)C(C)C)s2)cc1	-	-	7.8	-	-	-
COC(=O)c1ccc(-c2csc(NC(=O)c3ccc(C(=O)c4ccccc4)cc3)n2)cc1	-	-	-	-	.	.
C=CCN1C(=O)c2oc3ccccc3c(=O)c2C1c1ccc(O)c(OC)c1 (centres undefined)	-	-	-	-	.	.
O=C(Nc1ccc2[nH]ncc2c1)[C@H]1CCN(C(=O)[C@@H](O)CSc2ccc(Br)cc2)C1	-	-	5.7	-	-	-
O=C1CCCC2=C1C(c1ccc(O)c(Cl)c1)C1=C(CCCC1=O)O2	-	34	7.4	-	-	-
Cc1ccc2c(c1)N(Cc1c(C)noc1C)C(=O)C(F)(F)O2	-	-	-	-	.	.
CCC(C)c1ccc(NC(=O)CSc2nnnn2-c2ccc(OC)cc2)cc1 (centres undefined)	-	-	5.6	-	-	-
CC(C)N(CCNC1CCS(=O)(=O)C1)C(C)C (centres undefined)	-	-	8.4	-	-	-
COc1cc(OC)c(CN2CCC(CO)(CCOc3ccccc3)CC2)c(OC)c1	-	-	5.4	-	-	-
CC(=O)Nc1ccc(NC(=O)c2ccnc(Nc3ccc(N4CCOCC4)cc3)c2)cc1	-	-	-	-	.	.
SMILES	MITF inh	TEAD-YAP inh	GPR151 ag	FBW7 act	GPR151 confirm	GPR119 ag
COc1ccccc1C(=O)Nc1ccc2nc(SCC(=O)N3CCc4ccccc43)sc2c1	-	-	-	-	.	.
N#C/C(=C/c1ccccc1S(=O)(=O)O)S(=O)(=O)c1ccccc1	-	-	-	-	.	.
COc1ccccc1N1C(=O)CN(Cc2cc(OC)c(OC)c(OC)c2)C1=S	-	-	-	-	.	.
Cc1ccnc(NC(=O)C2CC=CCC2C(=O)O)c1 (centres undefined)	-	-	6.3	-	-	-
COC(=O)c1c(NC(=S)N2CCN(S(C)(=O)=O)CC2)sc2c1CCCCCC2	-	-	6.7	-	-	-
CC1=C(C(=O)N2CCOCC2)C(c2ccc(O)cc2)NC(=S)N1 (centres undefined)	-	-	8.8	-	-	-
CSc1nnc(C)c(=O)n1COC(=O)c1cc2ccccc2o1	-	-	7.5	-	-	-
CC(C)(C)NC(=O)c1ccccc1Cl	-	-	-	-	.	.

Screening results deposited in PubChem BioAssay by The Scripps Research Institute Molecular Screening Center.
